LmPK inhibitor – blocks Leishmania mexicana pyruvate kinase activity; Q27686; purified LmPK, Kinase-Glo ATP luminescence, 1 h; Potency, µM (highest dose often 57.5 µM), inactives show at the top dose activity change, negative = inhibition, actives largely listed as inhibitors; actives 0.37% (n = 290,000); AID 1721; also: % is scaled to controls: 0 for no effect and ±100 for the full control effect
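In 50 mM imidazole pH 7.2 with 7 mM MgCl2, LmPK (0.1 nM) turned over PEP (0.5 mM) and ADP (0.1 mM) for 1 h at room temperature. Luciferase read-out of ATP.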
TbPYK inhibitor – T. brucei pyruvate kinase inhibition. actives 0.12% (n = 410,000). TbPYK enzyme, Kinase-Glo Plus ATP luminescence, 45 min. AID 624173. Q57TT1. Potency, µM (doses to about 76.8 µM), for inactives: at the top dose activity, negative = inhibition, most hits filed as inhibitors; also: % is scaled to controls: 0 for no effect and ±100 for the full control effect; nearly all actives have a fitted effect of over 50% in size
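Luminescence from Kinase-Glo Plus, added after a 45-minute room-temperature reaction, served as the end-point read-out. The enzyme and substrate were preincubated with compound before ADP (130 uM final) initiated turnover. Concentration-effect curves came from normalized qHTS data.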
Giardia FBPA inh-1 – blocks Giardia fructose-bisphosphate aldolase activity | A8B2U2 | purified Giardia FBPA | Potency, µM (titrated, usually from 59.6 µM), inactives show at the top dose activity, negative = inhibition, most hits filed as inhibitors | actives 0.71% (n = 290,000) | AID 2451; also: % is scaled to controls: 0 for no effect and ±100 for the full control effect; nearly all actives have a fitted effect of over 55% in size
Target sequence (A8B2U2 whole entry, looked up): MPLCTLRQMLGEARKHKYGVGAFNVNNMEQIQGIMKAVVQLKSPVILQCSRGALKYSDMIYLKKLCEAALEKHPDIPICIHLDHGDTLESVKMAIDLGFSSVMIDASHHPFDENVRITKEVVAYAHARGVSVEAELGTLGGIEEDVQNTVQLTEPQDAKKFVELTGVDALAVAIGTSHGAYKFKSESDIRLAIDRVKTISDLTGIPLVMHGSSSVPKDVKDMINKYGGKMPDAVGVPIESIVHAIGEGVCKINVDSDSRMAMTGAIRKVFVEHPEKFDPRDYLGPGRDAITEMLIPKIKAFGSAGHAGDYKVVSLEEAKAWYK
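40 nM FBPA preincubated 10 min at RT with compound (up to 57.5 uM final), then substrate plus GAPDH/TPI/NAD/arsenate coupling and diaphorase/resazurin added. Fluorescence read after 20 min at RT, 525/598 nm.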
NS1 inh – blocks influenza NS1 protein function; Potency, µM (doses to about 46.1 µM), without a hit: at the highest dose activity, positive = more growth; actives 0.4% (n = 270,000); AID 2326; calls by dose curve; also: actives are rising curves; nearly all actives have a fitted effect of over 50% in size
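OD600 was taken as the measure of yeast growth restored by compound in an NS1-expressing S. cerevisiae strain. Cells had been washed out of glucose medium and diluted 1:100 into galactose -URA medium, pH 6.0.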
AMA1-RON2 inh – disrupts binding of P. falciparum AMA1 to RON2; AlphaScreen AMA1-biotinylated RON2 peptide binding; Potency, µM (top dose mostly 58.2 µM), for the others: top-dose activity change, negative = inhibition, actives largely listed as inhibitors; actives 0.2% (n = 360,000);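 also: 0% = vehicle wells and -100% = peptide control; nearly all actives have a fitted effect of over 45% in size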
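AMA1 (3D7) with his tag at 25 nM final met compounds first, then biotinylated RON2 peptide at 25 nM; detection used donor plus acceptor beads, 10 µg/mL apiece, read by AlphaScreen after 30 min at room temperature.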
Giardia growth – Giardia lamblia growth inhibition; shares compounds with Giardia FBPA inh-1; Giardia lamblia trophozoite growth inhibition; Potency, µM (doses to about 57.5 µM), for inactives: at the highest dose activity change, negative = inhibition, usual class: inhibitors; actives 5% (n = 1,500);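 also: trophozoites exposed to compound for 48 h at 37 °C; % is scaled to controls: 0 for no effect and ±100 for the full control effect; nearly all actives have a fitted effect of over 70% in size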
Mammalian tox – mammalian cytotoxicity of Giardia aldolase inhibitor hits. shares compounds with Giardia FBPA inh-1. mammalian cell viability counter-screen, qHTS. Potency, µM (highest dose often 57.5 µM), inactives show at the top dose viability change, negative = toxicity, usual class: inhibitors. actives 4% (n = 1,500);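 also: Chinese hamster ovary cells used as mammalian cytotoxicity surrogate; viability measured as cellular ATP by luminescence; compound exposure lasted 48 h before reading; % is scaled to controls: 0 for no effect and ±100 for the full control effect; nearly all actives have a fitted effect of over 60% in size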
Giardia FBPA inh-2 – confirmation of Giardia fructose-bisphosphate aldolase inhibitors | shares compounds with Giardia FBPA inh-1 | purified Giardia aldolase enzyme activity, qHTS | Potency, µM (titrated, usually from 57.5 µM), without a hit: at the top dose activity change, negative = inhibition, most hits filed as inhibitors | actives 5% (n = 1,500) | AID 2787; also: % is scaled to controls: 0 for no effect and ±100 for the full control effect; nearly all actives have a fitted effect of over 45% in size
Rabbit FBPA inh – selectivity test for Giardia aldolase inhibitors: rabbit aldolase; shares compounds with Giardia FBPA inh-1; Rabbit muscle FBPA enzyme inhibition, selectivity counter-screen; Potency, µM (highest dose often 57.5 µM), for inactives: top-dose activity, negative = inhibition, most hits filed as inhibitors; actives 4% (n = 1,500); AID 2794; also: % is scaled to controls: 0 for no effect and ±100 for the full control effect; nearly all actives have a fitted effect of over 60% in size
Target sequence (P00883 whole entry, looked up): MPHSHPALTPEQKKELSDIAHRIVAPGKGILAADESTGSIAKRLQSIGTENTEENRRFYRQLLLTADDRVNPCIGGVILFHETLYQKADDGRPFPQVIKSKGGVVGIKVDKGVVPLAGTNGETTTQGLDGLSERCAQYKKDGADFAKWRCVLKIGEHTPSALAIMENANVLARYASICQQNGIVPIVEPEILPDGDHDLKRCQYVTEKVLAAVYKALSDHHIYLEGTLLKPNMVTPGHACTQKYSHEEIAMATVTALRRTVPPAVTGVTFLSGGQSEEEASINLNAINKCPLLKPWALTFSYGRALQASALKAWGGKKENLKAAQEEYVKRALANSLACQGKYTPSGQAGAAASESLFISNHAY
GAPDH counter – counter-screen for Giardia aldolase inhibitors: GAPDH coupling enzyme; shares compounds with Giardia FBPA inh-1; GAPDH coupling enzyme counterscreen, biochemical, qHTS; Potency, µM (titrated, usually from 57.5 µM), for the others: at the highest dose activity change, negative = inhibition, most hits filed as inhibitors; actives 6% (n = 1,500); AID 2795; also: % is scaled to controls: 0 for no effect and ±100 for the full control effect; nearly all actives have a fitted effect of over 55% in size
* hit, by the source's call; ? = inconclusive; · = no result shown; [ ] = remark or other dose. Compounds with a hit are over-represented: about 1.2% of the library has one in this group of screens. Unless noted, calls follow the shape of the dose curve; as a rule, active = well fitted curve in the direction sought with a large enough effect; inconclusive = small, poorly fitted or top-dose-only effect, or another doubt; inactive = no such curve, though single readings can be large; an effect the other way counts as inactive or inconclusive. Potency is read from the fitted curve at half-maximal effect.

SMILES	LmPK inhibitor	TbPYK inhibitor	Giardia FBPA inh-1	NS1 inh	AMA1-RON2 inh	Giardia growth	Mammalian tox	Giardia FBPA inh-2	Rabbit FBPA inh	GAPDH counter
CC(=O)c1cccc(NC(=S)N2CCc3ccccc32)c1	-8%	-5%	25µM*	8%	53%	27%	0%	4%	1%	16%
COc1cccc2sc(Nc3nnc(-c4ccc(F)cc4)o3)nc12	6%	-7%	16µM*	-31%	42%	67%	-11%	13%	-6%	0%
COc1cccc([C@@H]2Oc3ccc(Br)cc3C[C@H]2OC(=O)Nc2ccc(OC(F)F)cc2)c1	·	·	12%	·	·	·	·	·	·	·
Cc1[nH]n(-c2ccccc2)c(=O)c1/C=N/N(C)c1ccccc1	-1%	0%	-24%	-20%	-5%	·	·	·	·	·
CCOC(=O)C1=C(CN(CC)Cc2ccccc2)NC(=O)NC1c1ccc(Cl)cc1 (stereo unspecified)	·	-5%	·	·	·	·	·	·	·	·
CC(=O)Nc1ccc(C(=O)Nc2ccc(S(=O)(=O)N3CCOCC3)cc2)cc1	-6%	-5%	9%	8%	-4%	·	·	·	·	·
CCCNC(=O)CCNS(=O)(=O)c1ccc2c(c1)c(=O)n(C)c(=O)n2C	·	1%	·	·	·	·	·	·	·	·
CC1(C)SC2C(NC(=O)Cc3ccccc3)C(=O)N2C1C(=O)O (stereo unspecified)	·	·	-2%	·	·	·	·	·	·	·
COc1ccc2nc(-c3ccc(N(C)C)cc3)sc2c1	·	·	-2%	·	·	·	·	·	·	·
N#CC1=C2SCN(c3ccc(F)cc3)CN2C(=O)CC1c1cccc(F)c1 (stereo unspecified)	2%	?	7.1µM*	?	54%	12%	5%	-28%	?	-26%
Cc1cc(C)c(-n2[nH]nnc2=S)c(C)c1	1%	?	14µM*	0%	-2%	8%[10.4 µM]	14%	5%	6%	10%
CCc1ccc(NCc2cc3ccc(OC)cc3n(CC(=O)Nc3ccccc3OC)c2=O)cc1	·	-10%	·	·	·	·	·	·	·	·
Oc1ccc(/C=N/N=C(c2ccccc2)c2ccccc2)c(O)c1O	2%	?	5.6µM*	-4%	7%	15%[10.4 µM]	-11%	10µM*	?	?
COc1ccc(CNc2cc(-c3ccccc3C)ncn2)c(OC)c1	·	·	3%	·	·	·	·	·	·	·
COC(=O)c1c(NC(=O)Cc2ccccc2)sc2c1CCN(C(C)C)C2	-3%	-2%	11µM*	3%	2%	17%	-3%	2%	5%	9%
CSCC[C@H](NC(=O)[C@H](CC(C)C)NC(=O)CNC(=O)[C@H](Cc1ccccc1)NC(=O)[C@H](Cc1ccccc1)NC(=O)[C@H](CCC(N)=O)NC(=O)[C@H](CCC(N)=O)NC(=O)[C@@H]1CCCN1C(=O)[C@H](CCCCN)NC(=O)[C@@H]1CCCN1C(=O)[C@H](CCCN=C(N)N)NC(=O)CCCCC1SCC2NC(=O)NC21)C(N)=O (stereo partly specified)	·	·	-1%	·	·	·	·	·	·	·
COc1ccccc1-n1cc(-c2ccc(C)cc2)[nH]c1=S	6%	?	15%	0%	51%	·	·	·	·	·
CCc1nnc(N/N=C/c2c(C)[nH]c3ccccc23)n1N	-2%	-9%	18µM*	-12%	11%	17%	0%	?	?	-24%
O=C(c1ccco1)N1CCN(Cc2ccccc2C(F)(F)F)CC1	·	·	·	-35%	·	·	·	·	·	·
Nc1nc(=S)c2ncn([C@H]3O[C@@H](CO)[C@@H](O)[C@@H]3O)c2[nH]1	·	·	5.6µM*	·	·	-2%[19.1 µM]	5µM*	-3%[28.7 µM]	-3%[28.7 µM]	-2%[28.7 µM]
Cc1cc(NCc2ccncc2)ccc1Br	-3%	1%	22µM*	1%	25µM*	26%	-6%	-5%	-6%	2%
CCOc1ccc(NC(=S)NC(=O)c2cccnc2)c([N+](=O)[O-])c1	1%	10%	8.9µM*	3%	40%	35µM*	22%	0%	-4%	-20%
CC(C)(C)c1ccc(OCCCn2ccnc2)cc1	1%	16%	28µM*	-11%	?	12%	1%	-3%	-8%	-2%
CCCN1CCC(N2CCN(c3ccc([N+](=O)[O-])cc3)CC2)CC1	-4%	17%	16µM*	12%	?	-1%[10.4 µM]	3%	-9%	1%	-15%
COc1ccc(CCNC(=O)CSc2nnc(-c3ccco3)c(-c3ccco3)n2)cc1OC	11%	·	13µM*	23%	·	-22%	-9%	-27%	-23%	-25%
SMILES	LmPK inhibitor	TbPYK inhibitor	Giardia FBPA inh-1	NS1 inh	AMA1-RON2 inh	Giardia growth	Mammalian tox	Giardia FBPA inh-2	Rabbit FBPA inh	GAPDH counter
O=C(Nc1nnc(-c2ccncc2)o1)c1ccccc1F	9%	-5%	?	·	-5%	·	·	·	·	·
Cc1ccc(Nc2cc(C)c3c(O)cccc3n2)cc1C	-2%	-9%	?	-55%	-3%	6%[38.3 µM]	-1%	?	?	21µM*
C=CCOC(=O)N[C@H](/C(C(=O)OC)=C(\C)NCc1ccccc1)c1cccc(F)c1	·	·	-2%	·	·	·	·	·	·	·
c1cc2c(cc1-c1csc(NNC3=NCCCCC3)n1)OCCO2	-25%	-29%	14µM*	·	-26%	-9%[10.4 µM]	-23%	4%	4%	23%
CNC(=O)c1c(C)[nH]c(=S)c(C#N)c1-c1ccco1	29%	7.9µM*	13µM*	14%	15%	3%[10.4 µM]	15%	6%	1%	13%
COc1cccc([C@@H]2Oc3ccc(Br)cc3C(=O)[C@H]2OC(=O)NS(=O)(=O)c2ccc(F)cc2)c1	·	·	4%	·	·	·	·	·	·	·
COc1ccc(C(=O)NC(=S)N2CCNC(=O)C2)cc1Br	1%	-18%	18µM*	7%	104%	85%	3%	4%	1%	16%
CC1=C(c2ccc(C)cc2)S(=O)(=O)N(Cc2ccc(C(=O)NCc3ccccc3F)cc2)C1=O	·	1%	·	·	·	·	·	·	·	·
CCNC(=S)NS(=O)(=O)c1ccc(CC)cc1	0%	1%	6.3µM*	-98%	2%	3%[10.4 µM]	5%	9%	4%	20%
COc1ccc(CN2CCN(Cc3ccccc3C(F)(F)F)CC2)c(OC)c1	-1%	-6%	13µM*	-5%	?	?	12%	-2%	8%	-4%
N[C@H](Cc1cnc[nH]1)C(=O)O	·	·	-11%	·	·	·	·	·	·	·
CCCCC(=O)Nc1nnc(SCc2cc(=O)n3cc(C)ccc3n2)s1	·	0%	·	·	·	·	·	·	·	·

Bioassay records from PubChem.
